# Assay outcomes deposited in PubChem by National Center for Advancing Translational Sciences (NCATS).
# Rows were chosen to be rich in hits. Some 8% of all compounds tested hit in one or more screens of this group.
# FMDV inh – foot and mouth disease virus antiviral activity. FMDV antiviral cell-based qHTS. Potency, µM (highest dose often 57.9 µM), inactives show at the top dose activity change, negative = inhibition, most hits filed as inhibitors. 410,000 tested, 1.2% active; calls by dose curve; tested in HEK293T cells; note: read-out not given here; potency is the fitted concentration of half-maximal effect; % is set by controls: 0 for no effect and ±100 for the full control effect; nearly all actives have a fitted effect of over 45% in size
# MARV entry inh – inhibitors of Marburg virus binding or cell entry; Marburg virus pseudotyped entry inhibition, cell reporter; 300,000 tested, 1.8% active; AID 540276; Potency, µM (highest dose often 37.8 µM), inactives show at the highest dose activity change, negative = inhibition, actives largely listed as inhibitors; calls by dose curve; tested in HEK293 cells; note: potency is the fitted concentration of half-maximal effect; % is set by controls: 0 for no effect and ±100 for the full control effect
# HCV inh – blocks hepatitis C virus | AID 651820 | Potency, µM (doses to about 41.8 µM), for the others: at the highest dose activity change, negative = inhibition, usual class: inhibitors | Huh7.5.1 HCVcc-Cre infection, luciferase reporter, 44 h | 340,000 tested, 3.4% active; active = well fitted inhibition curve with a large enough effect; inconclusive = small, poorly fitted or top-dose-only effect, or another doubt; inactive = no such curve, though single readings can be large or run the other way; note: potency is the fitted concentration of half-maximal effect; % is set by controls: 0 for no effect and ±100 for the full control effect
#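 Whole-lifecycle infectious HCVcc-Cre system; cells 1,000/well, compound then virus (~0.5 moi) added 4 h after plating, 44 h culture. Luciferase read 15 sec following 15 min substrate incubation, room temp.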
# HCMV antiviral – human cytomegalovirus inhibition | activity change, negative = inhibition, % at 57.5 µM | HFF cells, HCMV-luciferase reporter, 72 h; stronger effect = lower value | AID 1259415 | 410,000 tested, 4.5% active; in the data active = activity change below about -60%; inconclusive = no clear call, values can overlap the other calls; inactive = above about -39%; note: % is set by controls: 0 for no effect and ±100 for the full control effect
#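 Screen run at 2 compound doses on HFFs infected with reporter HCMV, MOI 1 PFU/cell. Luciferase activity from cell lysates at 72 h post infection gave inhibition relative to buffer-only and Salinomycin wells.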
# LASV entry inh – inhibitors of Lassa virus binding or cell entry. Lassa virus pseudotype entry inhibition, cell reporter. Potency, µM (top dose mostly 37.9 µM), for inactives: top-dose activity change, negative = inhibition, actives largely listed as inhibitors. 300,000 tested, 1.2% active. AID 540256; calls by dose curve; tested in HEK293 cells; note: potency is the fitted concentration of half-maximal effect; % is set by controls: 0 for no effect and ±100 for the full control effect; nearly all actives have a fitted effect of over 50% in size
# SARS PLP yeast – SARS-CoV PLP inhibition in yeast; S. cerevisiae expressing SARS-CoV PLpro, growth rescue; Potency, µM (titrated, usually from 32.9 µM), without a hit: at the highest dose activity, positive = growth rescue, actives largely listed as activators; 330,000 tested, 0.19% active; AID 485353; calls by dose curve; note: potency is the fitted concentration of half-maximal effect; 0% is about no effect; nearly all actives have a fitted effect of over 55% in size
# Starred values were filed as active, the others as inactive; ? = inconclusive; . = not tested or not shown; ! = not confirmed by another sample; [ ] = another dose, or the depositor's remark.
SMILES,FMDV inh,MARV entry inh,HCV inh,HCMV antiviral,LASV entry inh,SARS PLP yeast
COc1ccc(-c2nc3n(n2)C(c2ccc(OC)c(OC)c2)C(C(=O)Nc2cccnc2)=C(C)N3)cc1 (stereo not given),-12.8%,.,.,?,-13.9%[46.1 µM],.
Cc1ccc(N2C(=O)N(CC(=O)C(C)(C)C)c3ccccc3S2(=O)=O)cc1C,-24.9%,.,.,-5.8,10.1%[46.1 µM],.
CNc1nc(-c2ccc3c(c2)CCN3C(=O)c2ccc(F)cc2)cs1,2.1%,.,?,-18.7,.,-4.2%
O=C(Nc1cc(C(F)(F)F)ccc1Cl)c1ccncc1,-20.2%,-36.8%,6.1%,?,9.1%,-5.7%
CC(=O)Nc1cccc(NC(=O)CSc2ncc(C(=O)Nc3ccccc3)c(=O)n2C)c1,?,?,11.2µM*,9.5,-2.9%,-9.6%
Cc1cc(C)cc(NS(=O)(=O)c2ccc3[nH]cc(C(=O)NCc4ccco4)c(=O)c3c2)c1,1.1%,?,-22.4%,-72.5*!,?,10.2%
CCn1c(-c2ccc(S(=O)(=O)N3CCOCC3)cc2)csc1=Nc1ccc(C)c(Cl)c1,?,.,.,2.7,?,6.1%
CCn1c(=O)c2cc(C(=O)N(C)c3cc(Cl)c(OC)cc3OC)sc2c2ccccc21,-20.6%,11.0%[46.1 µM],.,2.2,15.9%[46.1 µM],.
O=C(NCCc1cccs1)c1ccc(Cn2c(SCc3ccc(F)cc3)nc3cccnc32)cc1,-1.2%,-2.3%[46.1 µM],.,45.8,.,.
COc1ccc(Cc2c(C)nn(-c3nc(C)c(C(=O)Nc4ccc(C)cc4C)s3)c2C)cc1,-24.9%,7.9%[46.1 µM],.,8.7,8.2%[46.1 µM],.
Cc1cc(/C=N/NC(=O)c2c(Br)cnn2C)c(C)n1-c1cccc(Br)c1,?,?,7.7%,-65.5*,?,-16.9%
O=C1c2ccccc2-c2nnc(-c3ccc(F)cc3)cc21,-21.5%,?,-9.6%,0.4,-12.3%[46.1 µM],-0.2%
CCCCn1c(=O)c(C(=O)N/N=C/c2ccc(F)cc2)c(O)c2ccccc21,.,.,.,.,.,-1.9%
FC(F)(F)c1cccc(-c2cc3c(Nc4ccncc4)nccc3[nH]2)c1,.,.,.,-14.8,.,.
CC(=O)c1cccc(NC(=O)NC2CC3CCCC(C2)N3CC(C)C)c1 (stereo not given),17.2%,?,-5.7%,39.3,21.6%,4.0%
CCN1CCN(c2cc(C)c3cc(NC(=O)c4ccc(OC)c(OC)c4)ccc3n2)CC1,8.7%,?,11.2µM*,?,-1.1%[46.1 µM],4.1%
OC1(c2cccc(C(F)(F)F)c2)CCN(c2ncnc3c2[nH]c2ccc(F)cc23)CC1,?,3.98µM*,0.708µM*,-87.2*,14.1µM*,.
O=Cc1c2c(cc3ccc(Cl)cc13)CCC2,.,.,.,2.9,.,.
CCc1ccccc1NC(=O)C1(C)Cc2ccccc2C(=O)O1 (stereo not given),-23.1%,-0.1%[46.1 µM],.,-4.3,15.3%[46.1 µM],.
N#C/C(=C\c1c(Cl)cccc1Cl)c1nc2ccccc2[nH]1,-17.6%,?,-26.0%,-69.6*,?,-7.2%
CCOc1ccccc1NC(=O)C(OC(=O)c1ccc(O)cc1)c1ccccc1 (stereo not given),0.0%,?,?,30.6,?,-56.5%
Cc1cc(S(=O)(=O)Nc2ccc(-c3ccc(N4CCCCC4)nn3)cc2)c(C)cc1Cl,53.1%,.,.,-30.0,?,.
O=C(CS(=O)(=O)c1ccccc1)Nc1nc(-c2ccc(F)cc2)cs1,?,.,19.3%,?,.,-3.1%
Cc1ccc(C(=O)Nc2cccc([N+](=O)[O-])c2)cc1S(=O)(=O)Nc1ccc(NC(=O)c2ccccc2)cc1,26.6%,?,10µM*,-74.1*,?,-5.7%
O=C1C(Cl)=C(Nc2ccc(O)cc2)C(=O)c2ccccc21,31.6µM*,?,?,-99.5*,4.47µM*,-1.7%
SMILES,FMDV inh,MARV entry inh,HCV inh,HCMV antiviral,LASV entry inh,SARS PLP yeast
Cn1c2ccccc2c(=O)c2c(=O)n(C3CCCCC3)c(-c3cccs3)nc21,-26.4%,-28.4%,10µM*,?,-26.1%,-2.7%
COc1ccc(CCN2C(=O)CSC2c2ccc(OC)c(OC)c2)cc1OC (stereo not given),-29.5%,.,-29.5%,1.8,.,0.7%
CN1CCN(S(=O)(=O)c2ccc3ccccc3c2)CC1,-6.0%,.,13.7%,8.9,.,-5.4%
CCCc1nnc(SCC(=O)N2CCOCC2)n1CC1CCCO1 (stereo not given),-5.3%,1.1%[46.1 µM],20.9%,-68.4*,?,-4.3%
CCOC(=O)C1=CCN(S(=O)(=O)c2ccccc2C)C1c1ccc(Cl)c(Cl)c1 (stereo not given),-22.0%,.,.,-75.6*,.,.
O=C(/C=C/c1ccc(N2CCCCC2)c([N+](=O)[O-])c1)c1ccc(O)cc1,-15.5%,?,?,15.0,-62.2%[46.1 µM],-1.4%
CCCC(=O)NC1=C(Cl)C(=O)c2ccccc2C1=O,?,?,3.16µM*,?,?,.
COc1cc2ccccc2cc1C(=O)Nc1ccc(CN2CCOCC2)cc1,38.7%,17.8%[46.1 µM],6.31µM*,-2.5,.,-3.0%
CN1C(=O)COCc2cc(-c3ccc(F)c(Cl)c3)ccc21,.,.,.,52.4,.,.
CCOC(=O)c1c(-n2c(C)cc(C=C3C(=O)NC(=S)NC3=O)c2C)sc2c1CCCC2,10µM*,5.4%,?,.,.,-15.2%
O=c1c2ccccc2nc(COc2ccccc2)n1/N=C/c1c[nH]c2ccccc12,-8.0%,28.3%,-0.2%,-18.4,?,-21.2%
COc1ccccc1-c1cc(C(=O)N2CCc3ccccc3C2)c2ccccc2n1,.,-0.7%,.,.,.,-6.4%
CN(C)CCNC(=O)c1cccc2nc3c(ccc4ccccc43)nc12,-23.5%,?,7.94µM*,-96.4*,?,.
N#Cc1ccc(-c2csc(NNC(=O)c3ccc(Br)cc3)n2)cc1,-23.4%,?,8.91µM*,-105.6*,-20.7%,-8.4%
Cn1c(/C=C/c2cccc([N+](=O)[O-])c2)nc2ccccc2c1=O,-28.8%,.,-15.4%,-61.2*,.,-0.8%
CCOc1ccc(C(=O)NCCc2ccccc2)cc1,.,?,-6.8%,10.4,8.2µM*,-9.2%
O=C(NC1CC1)[C@@H]1C[C@H](Sc2nc3ccccc3[nH]2)CN1CC1CCCCC1,-9.5%,.,.,.,.,.
O=C(Nc1ccc2oc(=O)ccc2c1)c1ccc(-c2cccc(Cl)c2)o1,-17.2%,.,10µM*,-64.4*,.,-0.8%
COc1ccc([C@]23Cc4cc(C#N)ccc4C(O2)c2c(cc(C)n(-c4ccccc4)c2=O)O3)cc1,.,.,.,.,.,-0.4%[6.58 µM]
C/C=C/c1ccc(OC(C)[C@@H](O)c2ccc(O)c(OC)c2)c(OC)c1 (stereo not given in full),-17.5%,.,.,.,.,.
COc1ccc(CNS(=O)(=O)c2ccc(C3CNC(=O)C3)cc2)cc1 (stereo not given),.,4.4%,3.16µM*,35.4,-4.8%,5.4%
Cc1cccc(-n2cnc(C(=O)NNC(=S)Nc3ccc(Cl)cc3)c2)n1,-0.7%,11.2µM*,-1.4%,-23.1,?,16.3%
